About 79,000 compounds went through this panel and 15% of them were active in at least one assay; those are over-represented in the sample as a whole. Activity calls are given as the source filed them. Cut-off read from the data, not from the text of the source: active = growth inhibition above about 70%; inactive = the rest.
What was measured:
[1] = NCI Yeast Anticancer Drug Screen. Data for the rad52 strain (AID 147);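 note: 0% = growth of vehicle-treated control cultures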; details: S. cerevisiae rad52 mutant growth inhibition, active compounds read high
Method in brief: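 Growth of repair-deficient yeast cells was compared between compound-treated and vehicle-treated cultures to give percent inhibition.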

[2] = NCI Yeast Anticancer Drug Screen. Data for the wt1 strain (AID 149);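 note: 0% = growth of vehicle-treated wt1 cultures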; details: S. cerevisiae wt1 strain (SPY 50644) growth inhibition, active compounds read high
Method in brief: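 Each compound is tested on wt1 yeast and the loss of growth versus vehicle gives the inhibition value.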

[3] = NCI Yeast Anticancer Drug Screen. Data for the rad50EPP+ strain (AID 151);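 note: 0% = growth of vehicle-treated control cultures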; details: S. cerevisiae rad50 mutant strain, active compounds read high
Method in brief: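 Measured: growth inhibition of rad50EPP+ yeast. Reference: vehicle-treated controls. Screen uses strains with defined genetic alterations in DNA damage repair or cell cycle control.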

[4] = NCI Yeast Anticancer Drug Screen. Data for the rad50 strain (AID 155);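 note: 0% = growth of vehicle-only cultures of the same strain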; details: S. cerevisiae rad50 strain growth inhibition, active compounds read high
Method in brief: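 Vehicle-treated cultures provide the reference for the growth inhibition reported for compound-exposed, repair-deficient yeast.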

[5] = NCI Yeast Anticancer Drug Screen. Data for the mec2-1 strain (AID 157); details: S. cerevisiae mec2-1 strain, active compounds read high
Method in brief: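 Compounds were applied to mec2-1 yeast cells. Their growth was then compared with that of vehicle-treated cultures to give growth inhibition.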

[6] = NCI Yeast Anticancer Drug Screen. Data for the rad14 strain (AID 159);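 note: 0% = growth of vehicle-treated control cultures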; details: S. cerevisiae rad14 strain growth inhibition, active compounds read high
Method in brief: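 Inhibition of growth is reported for a repair-deficient yeast mutant following compound treatment, calculated relative to cultures that received vehicle.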

[7] = NCI Yeast Anticancer Drug Screen. Data for the sgs1 mgt1 strain (AID 161);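 note: 0% = growth of cultures given vehicle only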; details: S. cerevisiae sgs1 mgt1 strain, active compounds read high
Method in brief: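 This yeast growth screen uses a strain with defined DNA-repair lesions; compound-treated growth is compared with vehicle-treated growth.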

[8] = NCI Yeast Anticancer Drug Screen. Data for the CLN2oe strain (AID 163);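 note: 0% = growth of vehicle-only control cultures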; details: S. cerevisiae CLN2oe strain, active compounds read high
Method in brief: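 Cells of an engineered yeast line with disturbed cell-cycle regulation are treated with compound. Inhibition of growth is then calculated relative to the vehicle-treated reference.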

[9] = NCI Yeast Anticancer Drug Screen. Data for the cln2 rad14 strain (AID 165);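 note: 0% = growth equal to vehicle treated cultures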; details: S. cerevisiae cln2 rad14 strain, active compounds read high
Method in brief: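 Strain: cln2 rad14 yeast, altered in cell cycle control and DNA damage repair. Read-out: growth inhibition vs vehicle.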

[10] = NCI Yeast Anticancer Drug Screen. Data for the bub3 strain (AID 167); details: S. cerevisiae bub3 mutant strain, active compounds read high
Method in brief: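 Mutant yeast screening strain plus compound; vehicle-treated cultures serve as the 0% inhibition reference.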

[11] = NCI Yeast Anticancer Drug Screen. Data for the wt2 strain (AID 169); details: S. cerevisiae wt2 strain growth inhibition, active compounds read high
Method in brief: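 Growth of compound-treated yeast is measured and expressed as inhibition relative to vehicle-only controls.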

[12] = NCI Yeast Anticancer Drug Screen. Data for the mlh1 strain (AID 171);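 note: 0% = growth of vehicle-treated control cultures of the same strain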; details: S. cerevisiae mlh1 strain growth inhibition, active compounds read high
Method in brief: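 Test agents were incubated with yeast bearing a defined DNA damage repair or cell cycle control alteration; values are growth inhibition normalised to vehicle-treated cultures.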

[13] = NCI Yeast Anticancer Drug Screen. Data for the sgs1 strain (AID 173);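 note: 0% = growth of vehicle-only control cultures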; details: S. cerevisiae sgs1 mutant, active compounds read high
Method in brief: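 Strain with an altered DNA repair or cell cycle pathway exposed to compound. Growth then measured. Value = inhibition versus vehicle control.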

[14] = NCI Yeast Anticancer Drug Screen. Data for the mlh1 rad18 strain (AID 175); details: S. cerevisiae mlh1 rad18 strain growth inhibition, active compounds read high
Method in brief: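 A repair-deficient yeast strain is exposed to test compound, and growth is scored relative to vehicle-treated controls.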

[15] = NCI Yeast Anticancer Drug Screen. Data for the rad18 strain (AID 177); details: S. cerevisiae rad18 mutant growth inhibition, active compounds read high
Method in brief: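 DNA-repair-defective yeast; compound treatment; growth inhibition scored against vehicle.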

[16] = at 5.0 µM (retest, dose inferred, filed as 0.5)
[17] = at 50.0 µM (retest, dose inferred, filed as 5.0)

Measured: growth inhibition

CCN(CC)CCNc1ccc([N+](=O)[O-])c2nc3ccccc3c(N)c12
active: [1]; at 100.0 µM 81% | [3]; at 100.0 µM 77% | [4]; [17] 71% | [4]; at 50.0 µM 74.3% | [4]; at 100.0 µM 84% | [7]; at 50.0 µM 82.1% | [14]; at 50.0 µM 85.2%
inactive: [1]; at 1.2 µM 1% | [1]; at 3.7 µM -6% | [1]; at 11.0 µM 10% | [1]; at 33.0 µM 31% | [2]; at 1.2 µM -10% | [2]; at 3.7 µM -7% | [2]; at 11.0 µM -13% | [2]; at 33.0 µM -9% | [2]; at 100.0 µM -6% | [3]; at 1.2 µM -14% | [3]; at 3.7 µM -4% | [3]; at 11.0 µM 1% | [3]; at 33.0 µM 34% | [4]; at 1.2 µM 10% | [4]; at 3.7 µM 14% | [4]; [16] 2% | [4]; at 11.0 µM 15% | [4]; at 33.0 µM 46% | [5]; at 1.2 µM -13% | [5]; at 3.7 µM -23% | [5]; [16] -5% | [5]; at 11.0 µM -11% | [5]; at 33.0 µM -13% | [5]; [17] -2% | [5]; at 50.0 µM 35.2% | [5]; at 100.0 µM 0% | [6]; at 1.2 µM -8% | [6]; at 3.7 µM -19% | [6]; at 11.0 µM -26% | [6]; at 33.0 µM -34% | [6]; at 100.0 µM -8% | [7]; [16] -4% | [7]; [17] 6% | [8]; at 1.2 µM 5% | [8]; at 3.7 µM -7% | [8]; at 11.0 µM -12% | [8]; at 33.0 µM -6% | [8]; at 100.0 µM 4% | [9]; [16] 7% | [9]; [17] 39% | [9]; at 50.0 µM 36.6% | [10]; at 1.2 µM -15% | [10]; at 3.7 µM -40% | [10]; [16] -9% | [10]; at 11.0 µM -21% | [10]; at 33.0 µM -12% | [10]; [17] 20% | [10]; at 50.0 µM 7.35% | [10]; at 100.0 µM -11% | [11]; at 1.2 µM 1% | [11]; at 3.7 µM -1% | [11]; at 11.0 µM -2% | [11]; at 33.0 µM -3% | [11]; at 100.0 µM 2% | [12]; at 1.2 µM -5% | [12]; at 3.7 µM -7% | [12]; at 11.0 µM -9% | [12]; at 33.0 µM -4% | [12]; at 100.0 µM 8% | [13]; at 1.2 µM -4% | [13]; at 3.7 µM 2% | [13]; at 11.0 µM 6% | [13]; at 33.0 µM -2% | [13]; at 100.0 µM 13% | [14]; [16] -28% | [14]; [17] 15% | [15]; at 1.2 µM -6% | [15]; at 3.7 µM -9% | [15]; at 11.0 µM -10% | [15]; at 33.0 µM -8% | [15]; at 100.0 µM -4%

Source: PubChem BioAssay (NCI)
